Experimental data reported in the supplement of paper PMC7801607.

Assays:
[1] = test system: CHO; assay: % viability of CHO cells (MTT); higher = less toxic; conditions: 48 h
Outline: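 For 48 h, attached CHO cells (10^6 cells/well, 200 µL, seeded the night before) were kept in fresh medium carrying compound at 2 or 20 µM. A colorimetric tetrazolium (MTT) assay then gave survival as percent viability versus untreated cells.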

[2] = test system: HepG2-A16-CD81; assay: % inhibition of HepG2 viability (CellTiter-Glo); higher = more toxic; conditions: 5 µM
[3] = test system: Plasmodium falciparum NF54 stage IV/V gametocytes; assay: % inhibition of gametocyte viability (PrestoBlue); higher = more inhibition; conditions: 48 h
Outline: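 Stage IV/V NF54 gametocytes at 2% gametocytaemia and 5% haematocrit (100 µL/well) were treated with compound at 1 or 5 µM and incubated for 48 h at 37 °C under stationary, hypoxic conditions. PrestoBlue (10 µL) was then added for 2 h, and fluorescence at 612 nm was read on 70 µL of transferred supernatant. Percent inhibition of gametocyte viability was normalised to vehicle and kill controls within one run.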

[4] = test system: Plasmodium falciparum NF54 asexual blood stage; assay: % inhibition of asexual blood stage proliferation (pLDH); higher = more inhibition; conditions: 72 h
Outline: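 Plasmodium falciparum NF54 ring-stage cultures (1% haematocrit, 2% parasitaemia) were incubated with compound at 2 or 20 µM for 72 h at 37 °C under 4% CO2, 3% O2 and 93% N2. Survival was read at 620 nm with the parasite lactate dehydrogenase assay. Results were reported as percent inhibition of asexual proliferation relative to controls.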

[5] = test system: Plasmodium falciparum NF54 stage IV/V gametocytes; assay: % inhibition of gametocyte viability (ATP bioluminescence); higher = more inhibition; conditions: 24 h
Outline: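 Stage IV/V NF54 gametocytes from density gradients (30,000 per well, 96-well plates) were incubated with compound at 1 or 5 µM for 24 h at 37 °C. A single run supplied percent inhibition of gametocyte viability, based on ATP measured with Promega BacTiter Glo and normalised to control wells.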

[6] = test system: Plasmodium falciparum NF54 stage IV/V gametocytes; assay: % inhibition of gametocyte viability (luciferase reporter); higher = more inhibition; conditions: 48 h
Outline: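 Percent inhibition came from luminescence and was normalised to controls in a single run. Gametocytes (stage IV/V, NF54-Pfs16-GFP-Luc line, 2% gametocytaemia, 2% haematocrit) were treated with compound at 1 or 5 µM and incubated for 48 h at 37 °C without agitation under hypoxia. Readings used 30 µL lysate with 30 µL Promega luciferin substrate on a GloMax-Multi+ reader, integrating for 10 s.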

[7] = test system: Plasmodium berghei ANKA liver stage in HepG2-A16-CD81; assay: % inhibition of liver stage parasite viability (luciferase); higher = more inhibition; conditions: 5 µM; 48 h
Experimental: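 Single-concentration screen of the MMV Pandemic Response Box. P. falciparum NF54 asexual blood stages: pLDH assay, 72 h at 37 °C, 2 and 20 µM, n=2. Stage IV/V gametocytes (NF54): luciferase reporter (NF54-Pfs16-GFP-Luc, 48 h), ATP bioluminescence (24 h) and PrestoBlue (48 h) at 1 and 5 µM, n=1. P. berghei liver stage (luciferase in HepG2-A16-CD81, 48 h post infection) at 5 µM, n=4. All normalised to DMSO and kill controls as % inhibition.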
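Wherever % inhibition of HepG2 viability (CellTiter-Glo) is given: HepG2-A16-CD81 hepatoma cells plated as in the liver-stage assay but without sporozoites, with DMSO wells as negative and 25 µM puromycin as positive control.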

Structure (SMILES)	% viability of CHO cells ([1]; 2 µM) [%]	% viability of CHO cells ([1]; 20 µM) [%]	% inhibition of HepG2 viability [2] [%]	% inhibition of gametocyte viability ([3]; 1 µM) [%]	% inhibition of gametocyte viability ([3]; 5 µM) [%]	% inhibition of asexual blood stage proliferation ([4]; 2 µM) [%]	% inhibition of asexual blood stage proliferation ([4]; 20 µM) [%]	% inhibition of gametocyte viability ([5]; 1 µM) [%]	% inhibition of gametocyte viability ([5]; 5 µM) [%]	% inhibition of gametocyte viability ([6]; 1 µM) [%]	% inhibition of gametocyte viability ([6]; 5 µM) [%]	% inhibition of liver stage parasite viability [7] [%]
Cc1[nH]c2ccccc2c1CCNCc1ccc(/C=C/C(=O)NO)cc1	76.4	37.9	54.5	19.9	34.4	62.2	79.9	< 0	< 0	31.8	3.05	72.8
c1cc(CN2CCCNCCNCCCNCC2)ccc1CN1CCCNCCNCCCNCC1	104	109	-0.261	7.81	31	16.7	34.9	6.22	< 0	< 0	< 0	1.46
C[C@@H](c1nc(-c2ccc(C#N)cc2)cs1)[C@](O)(Cn1cncn1)c1ccc(F)cc1F	92.5	99.8	3.07	12.4	15	-2.05	34.3	2.16	< 0	< 0	< 0	-4.98
N#Cc1cc([N+](=O)[O-])ccc1Oc1ccccc1Cl	104	84.9	-4.08	55	53.9	-2.85	84.9	< 0	< 0	< 0	< 0	12.4
CCCCN1C[C@H](O)[C@@H](O)[C@H](O)[C@H]1CO	104	108	-0.43	< 0	1.8	18.5	43.4	3.94	< 0	< 0	< 0	10.9
NC[C@H]1OB(O)c2c(OCCCO)cccc21	123	109	-3.46	10.1	< 0	6.89	18.5	< 0	< 0	< 0	2.44	-16.7
COc1cc(C)c2c(Oc3cccc(C(F)(F)F)c3)c(OC)cc(NC(C)CCCN)c2n1 (stereo not drawn)	95.6	-0.735	3.86	47.9	71.7	56.5	92.1	< 0	70	< 0	79.6	38.2
CC(C)(C)NC(=O)[C@@H]1CN(Cc2cnc3occc3c2)CCN1C[C@@H](O)C[C@@H](Cc1ccccc1)C(=O)N[C@H]1c2ccccc2C[C@H]1O	99.9	78.9	4.33	30.9	51.4	55.2	55.9	1.91	< 0	2.7	15.5	36
COc1ccc(CNC(=O)C(NS(=O)(=O)c2ccc3nc(C)sc3c2)C(C)C)cc1 (stereo not drawn)	105	75.8	3.43	48.7	50.8	81.6	111	< 0	< 0	13.6	< 0	21.7
COc1ccc(C[C@@H](C)[C@@H](C)Cc2ccc(OC)c(OC)c2)cc1OC	81.9	77.7	5.15	10.5	23.6	13.7	63	< 0	< 0	< 0	< 0	4.88
NC(=O)c1[nH]c2ccc(S(N)(=O)=O)cc2c1-c1ccccc1	93.5	98.8	8.64	< 0	19.1	16.9	72.7	< 0	< 0	11.7	< 0	21.9
Cc1ncc([N+](=O)[O-])n1CC(O)CN1CCOCC1 (stereo not drawn)	106	55.4	-2.47	< 0	< 0	30.7	75.1	< 0	< 0	0.715	1.52	25.3
CC(C)(C)NC(=O)N[C@H](C(=O)N1C[C@H]2[C@@H]([C@H]1C(=O)NC(CC1CCC1)C(=O)C(N)=O)C2(C)C)C(C)(C)C (stereo partly drawn)	108	50.4	9.51	4.37	8.14	36.6	73.7	< 0	< 0	< 0	< 0	-15.2
NC(=O)C(c1ccccc1)(c1ccccc1)[C@H]1CCCN(CCc2ccc3c(c2)CCO3)C1	91.2	-0.304	1.31	33.7	14	-5.36	68.4	< 0	< 0	12	< 0	48.5
N[C@H]1CCC[C@H]1C(=O)O	109	145	-8.85	35.6	26.5	31.3	18.9	< 0	< 0	< 0	< 0	15.8
CN(C/C=C/C#CC(C)(C)C)Cc1cccc2ccccc12	101	117	-4.35	< 0	< 0	-1.71	61.2	< 0	< 0	< 0	< 0	29.1
Nc1nc2c(ncn2/C=C2/CC2(CO)CO)c(=O)[nH]1	102	5.45	-5.92	10.2	7.42	6.02	5.03	< 0	< 0	< 0	1.19	9.21
CC(C)(C)OC(=O)NCc1ccc(C(=O)N[C@H]2CCOC2=O)cc1	96.9	115	14.5	5.05	< 0	18.3	17.2	< 0	< 0	< 0	< 0	39.8
CCOC(=O)/C=C/[C@H](C[C@@H]1CCNC1=O)NC(=O)[C@@H](CC(=O)[C@@H](NC(=O)c1cc(C)on1)C(C)C)Cc1ccc(F)cc1	124	129	2.38	27.5	17.3	16.3	53.7	4.33	< 0	1.29	10.2	-3.33
